Measured values taken from ChEMBL document CHEMBL1157539, “Thousands of chemical starting points for antimalarial lead identification” (Nature, 2010).

How the values were obtained:
Type in all cases: functional
Plasmodium falciparum [1] = assay: GSK_TCMDC: Inhibition of Plasmodium falciparum 3D7 in whole red blood cells, using parasite LDH activity as an index of growth. Test compounds present at 2uM
Plasmodium falciparum [2] = assay: GSK_TCMDC: Inhibition of Plasmodium falciparum Dd2 in whole red blood cells, using parasite LDH activity as an index of growth. Test compounds present at 2uM
HepG2 = assay: GSK_TCMDC: Percent inhibition of human HepG2 cell line. Test compounds present at 10uM.

Structure (SMILES)	Inhibition (Plasmodium falciparum [1]) [%]	Inhibition (Plasmodium falciparum [2]) [%]	Inhibition (HepG2) [%]
O=C(Nc1cccc(CN2CCCN(Cc3ccc(O)cc3)CC2)c1)c1ccc(Cl)c(Cl)c1.O=C(O)C(F)(F)F	100	81	22
Cc1cc(N2CCCC2)nc(Nc2ccc(NC(=O)c3ccccc3F)cc2)n1	98	44	36
N#Cc1ccc(N(CCNS(=O)(=O)c2cc(Br)c(Cl)s2)Cc2ccccc2C(F)(F)F)cc1C(F)(F)F	92	57	3
Fc1ccc2[nH]ccc(=NN=CC=Cc3ccccc3)c2c1	96	77	29
COc1ccc(-c2ccc(NC(=O)c3cccc(Cl)c3)cc2)cc1CN1CCCC1.O=C(O)C(F)(F)F	100	84	35
COc1ccc(C2SCC(=O)N2CCc2ccc(OC)c(OC)c2)cc1 (stereo not drawn)	96	2	19
O=C(O)C(F)(F)F.c1cc(-c2ccc(CNC3CCOCC3)cc2)cc(-c2nc3ccccc3[nH]2)c1	100	100	30
Cc1cccc2nc(-c3cccc(-c4cccc(CN5CCN(c6ccncc6)CC5)c4)c3)[nH]c12.O=C(O)C(F)(F)F	100	96	47
CN(C(=O)C1(c2ccc(Cl)cc2)CC1)C1CCN(CCCCCNC(=O)/C=C/c2ccc(Cl)c(Cl)c2)CC1	88	0	91
COc1ccc(NC(=O)[C@H](CC(C)C)Nc2ccnc(Nc3ccccc3)n2)cc1.O=C(O)C(F)(F)F	92	32	0
O=C(NCc1cccc(C(F)(F)F)c1)C(c1cc2ccccc2o1)N1CCN(C(c2ccccc2)c2ccccc2)CC1 (stereo not drawn)	91	80	0
O=c1cc(NCCCCNCc2cccc(Cl)c2)[nH]c2ccccc12	98	41	2
Cc1cccc(-c2nn(-c3ccccc3)c3[nH]c(=O)c(CNC4CCCC4)cc23)c1	98	97	18
Cc1[nH]c(C)c(-c2ccc(OCCOc3ccc(C(F)(F)F)cn3)cc2)c(=O)c1Br	97	97	25
CCOc1ccc(NC(C)=O)c(O)c1	96	0	6
Br.CC1(C)NC(N)=NC(=N)N1OCCCCOc1ccccc1	95	95	60

Structure (SMILES)	Inhibition (Plasmodium falciparum [1]) [%]	Inhibition (Plasmodium falciparum [2]) [%]	Inhibition (HepG2) [%]
NC1CCN(CCNCc2cccc(-c3ccc(-c4nc5cc(C(F)(F)F)ccc5[nH]4)cc3)c2)C1.O=C(O)C(F)(F)F (stereo not drawn)	98	75	19
CCCOc1ccc(NC(=O)c2cccs2)cc1Cl	88	86	1
NCCCN(Cc1ccc(Cl)c(Cl)c1)C(=O)Nc1ccc(Cl)c(Cl)c1	93	41	100
COc1cc(N(Cc2ccc(F)cc2)C(=O)c2ccc(-c3ccccc3)cc2)ccc1OCCN1CCCC1.Cl	93	4	11
O=C(Nc1cccc(-c2cccc(-c3nc4cc(F)ccc4[nH]3)c2)c1)Nc1ccc(F)c(F)c1F	100	100	83
Nc1nc(N)c2cc(S(=O)(=O)c3ccc4ccccc4c3)ccc2n1	95	51	14
Cc1cc(-c2cccc(CNC3CCN(C)CC3)c2)ccc1S(=O)(=O)NCCN1CCCC1.O=C(O)C(F)(F)F	100	0	18
O=C(O)C(F)(F)F.Oc1ccc2[nH]c(-c3cccc(F)c3)nc2c1CNCc1ccccc1	92	55	29
COc1ccc2nc(-c3ccccc3)cc(N/N=C/c3ccc([N+](=O)[O-])cc3)c2c1	100	100	89
Oc1ccc(Cl)cc1CN1CCC2(CCCN(CC3CCC3)C2)C1 (stereo not drawn)	100	94	5
O=C(NCCN1CCOCC1)c1csc(C2CCCN(C(=O)c3ccc(O)c(-c4cc(Cl)cc(Cl)c4)c3)C2)n1 (stereo not drawn)	97	50	12
Cc1cccc2nc(-c3cccc(-c4cccc(CNCc5ccc(S(C)(=O)=O)cc5)c4)c3)[nH]c12.O=C(O)C(F)(F)F	100	66	13
Cc1nnc2c(NC(=O)/C=C/c3ccc(OC(F)(F)F)cc3)cc3cc(Cl)ccc3n12	94	99	19
Cn1c(Nc2cc(C(C)(C)C)on2)nc2cc(Nc3ccnc(Nc4cccc(CS(C)(=O)=O)c4)n3)ccc21	99	94	63
COc1ccc(-c2cccc(NC(=O)c3cccc(C#N)c3)c2)cc1CN1CCCC1.O=C(O)C(F)(F)F	98	32	28
